TexasRed fluor = alters Texas Red total fluorescence, flagging assay interference | TRb/SRC2 Texas Red total fluorescence interference | Potency, µM (series often up to 106 µM) | hit rate 0.29% among 280,000; active = well fitted curve in either direction with a large enough effect; inconclusive = small, poorly fitted or top-dose-only effect
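Human TRβ ligand-binding domain (0.6 uM) and Texas Red SRC2 peptide (20 nM) in Tris buffer with 1 uM T3 and 5% DMSO were incubated with pinned compound for 5 hr at ambient temperature. Total fluorescence was computed as S + 2P (555/632 nm).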
TRb SRC2 PPI = TRbeta-SRC2 interaction inhibition; Potency, µM (doses to about 106 µM), usual class: inhibitors; AID 1469; TRbeta-SRC2 peptide binding, fluorescence polarization; receptor liganded with 1 µM T3; P10828; hit rate 0.065% among 280,000; also: nearly all actives have a fitted effect of over 50% in size
Target sequence (P10828 whole entry, looked up): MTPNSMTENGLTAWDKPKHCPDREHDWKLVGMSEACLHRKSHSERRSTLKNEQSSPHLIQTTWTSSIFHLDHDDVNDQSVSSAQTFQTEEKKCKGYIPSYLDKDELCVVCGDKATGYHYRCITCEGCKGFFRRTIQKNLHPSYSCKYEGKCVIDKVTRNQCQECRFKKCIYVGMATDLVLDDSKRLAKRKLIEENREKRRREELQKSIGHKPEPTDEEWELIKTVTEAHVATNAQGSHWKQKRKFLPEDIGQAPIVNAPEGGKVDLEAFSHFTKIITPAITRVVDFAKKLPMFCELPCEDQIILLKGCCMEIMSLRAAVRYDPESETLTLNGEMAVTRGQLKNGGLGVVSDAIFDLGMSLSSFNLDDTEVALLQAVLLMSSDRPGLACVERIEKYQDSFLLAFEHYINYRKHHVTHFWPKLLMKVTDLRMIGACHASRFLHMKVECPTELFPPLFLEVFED
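Compounds were added to 0.6 uM TRb ligand-binding domain and 20 nM Texas Red-labeled SRC2 peptide in Tris buffer containing 1 uM T3, incubated 5 hr at ambient temperature, then read by fluorescence polarization.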
GCN5L2 inh = blocks human GCN5L2 histone acetyltransferase; hit rate 0.21% among 390,000; AID 504327; GCN5L2 HAT assay, ThioGlo1 CoA-SH fluorescence; Potency, µM (top dose mostly 58.9 µM), most hits filed as inhibitors; Q92830
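Titration-based screen in which CoA formation is detected via maleimide probe ThioGlo1 (50uM) turning fluorescent on thiol reaction; substrates H3(1-25) 75uM and acetyl-CoA 70uM, GCN5L2 20nM, 20 min incubation at room temperature.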
VDR inhibitor = vitamin D3 receptor (human) inhibition; VDR-SRC2-3 peptide fluorescence polarization, 2 h; Potency, µM, actives largely listed as inhibitors; P11473; hit rate 0.93% among 400,000
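Fluorescence polarization assay of small-molecule disruption of VDR binding to coregulator peptide SRC2-3. Compounds and controls pin-transferred, then read after 2 h incubation at ambient room temperature.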
GoLoco inh red = inhibitors of human Gai1-RGS12 GoLoco interaction (red fluorophore) | P63096 | Gai1:RGS12 GoLoco peptide FP, rhodamine, 10 min | Potency, µM (top dose mostly 61.6 µM), usual class: inhibitors | hit rate 0.44% among 230,000; active = well fitted inhibition curve with a large enough effect, not every such curve was filed as active; inactive = no such curve, though single readings can be large or run the other way; also: nearly all actives have a fitted effect of over 30% in size
VDR confirm = inhibits human vitamin D receptor, primary hit validation. Potency, µM, hits mostly inhibitors. hit rate 89% among 840. AID 602199. shares compounds with VDR inhibitor. VDR-coactivator inhibition assay, qHTS confirmation
VDR FP fluor = blocks human VDR-coactivator binding in fluorescein assay; VDR-coactivator binding, fluorescein fluorescence polarization; hit rate 48% among 840; Potency, µM (doses to about 57.1 µM), hits mostly inhibitors; shares compounds with VDR inhibitor
VDR bla = inhibits human VDR in beta-lactamase reporter cells; hit rate 23% among 840; shares compounds with VDR inhibitor; Potency, µM (titrated, usually from 46.1 µM), hits mostly inhibitors; VDR beta-lactamase reporter cells, FRET ratio; cells co-treated with VDR agonist LG190178
VDR cytotox = cytotoxic in counter-screen for VDR inhibitors; shares compounds with VDR inhibitor; cytotoxicity counter-screen, cell viability, qHTS; Potency, µM (top dose mostly 48.3 µM), hits mostly cytotoxic; hit rate 18% among 840; AID 602204; also: nearly all actives have a fitted effect of over 75% in size
Numbers stand for hits; i = inactive; ? = inconclusive; nt = no result shown; [ ] = remark or other dose. A selection: hits, their analogues and other compounds. The true share with any hit is near 1.2%. Unless noted, calls follow the shape of the dose curve; as a rule, active = well fitted curve in the direction sought with a large enough effect; inconclusive = small, poorly fitted or top-dose-only effect, or another doubt; inactive = no such curve, though single readings can be large; an effect the other way counts as inactive or inconclusive.

SMILES	TexasRed fluor	TRb SRC2 PPI	GCN5L2 inh	VDR inhibitor	GoLoco inh red	VDR confirm	VDR FP fluor	VDR bla	VDR cytotox
Cc1cc(S(=O)(=O)c2ccc([N+](=O)[O-])cn2)ccc1Br	nt	nt	nt	?	nt	2.24	2.51µM	7.31µM	?
COC(=O)CC[C@@H](C)C1CC[C@H]2[C@H]3CC[C@H]4C[C@@H]5CCC4(C)[C@@]3(O5)[C@@H](Br)[C@@H](Br)[C@@]12C (some centres not stated)	nt	nt	nt	nt	i[14.2 µM]	nt	nt	nt	nt
COc1cccc(C(=O)/C=C/c2ccc(OCC#N)c(OC)c2)c1	i	i	i	50µM	i	27	14µM	?	?
Cc1ccc(S(=O)(=O)Nc2ccc(O)c3ccccc23)c(C)c1	nt	nt	i	28µM	nt	11	10µM	i	?
O=S(=O)(c1ccc2ccccc2c1)N1CCN(c2nc(-c3ccccc3)nc3ccccc23)CC1	nt	nt	nt	i	nt	nt	nt	nt	nt
CCOc1ccc(C(=O)CC(C(=O)O)N2CCN(Cc3ccccc3)CC2)cc1 (configuration not stated)	nt	nt	i	50µM	nt	24	28µM	i	i
O=C(O)/C=C/C(=O)c1ccc2c(c1)NC(=O)CO2	i	i	i	22µM	i	9.5	?	i	i
O=c1nc(/C=C/c2cc([N+](=O)[O-])ccc2Cl)cc(C(F)(F)F)[nH]1	i	i	?	?	i	3.2	3.2µM	?	i
C[C@H](C(=O)c1ccccc1)C(c1ccccc1)N1CCOCC1 (some centres not stated)	nt	nt	nt	nt	i[14.2 µM]	nt	nt	nt	nt
O=C(O)CSc1cc(NS(=O)(=O)c2ccc(Br)cc2)c2ccccc2c1O	nt	nt	i	16µM	nt	4.2	18µM	i	?
O=C=NC1CCC(CC2CCC(N=C=O)CC2)CC1 (configuration not stated)	i	i	nt	nt	nt	nt	nt	nt	nt
Nc1ccccc1Sc1nc2ccccc2[nH]1	i	i	?	20µM	i	21	14µM	i	i
CCCCc1c(C)nc2c(OC)cccc2c1SCCC(=O)O	i	i	i	?	i	nt	nt	nt	nt
COc1ccc2nc(Cl)cc(Cl)c2c1	i	i	i	i	i	nt	nt	nt	nt
COc1ccc(/C=C2\N=C(C)OC2=O)cc1[N+](=O)[O-]	i	i	i	79µM	i	11	?	i	i
COC1=C2C[C@@H](C)C[C@H](OC)[C@H](O)[C@@H](C)/C=C(\C)[C@H](OC(N)=O)[C@@H](OC)/C=C\C=C(/C)C(=O)NC(=CC1=O)C2=O	i	i	i	?	nt	nt	nt	nt	nt
O=[N+]([O-])c1c(NCCCO)cc(Sc2nc3ccccc3s2)c2nonc12	i	i	?	16µM	i	6	?	?	?
Cc1ccccc1N1C(=O)c2sc3nc4c(c(=O)n3c2C1=O)CCC4	i	i	i	?	i	20	25.1µM	?	i
c1ccc(C2=NN[C@@H]3c4ccccc4-c4ccccc4N3C2)cc1	nt	nt	nt	nt	i[14.2 µM]	nt	nt	nt	nt
Cc1cc2c(s1)c1c(n2C)C(=O)N(Cc2ccccc2F)C1	nt	nt	i	nt	nt	nt	nt	nt	nt
CC(C)(C)C1CCC(O)CC1 (configuration not stated)	i	i	nt	nt	nt	nt	nt	nt	nt
COc1ccc(OC)c(CCNC(=O)CCc2cn(C)c3ccccc23)c1	nt	nt	i	i	nt	nt	nt	nt	nt
